Source: the supplement of paper PMC10849652
The full data set covers some 7,900 targets. This sample favours those with a hit. About 0.6% of all pairs of compound and target were hits. Values without a mark were called inactive.

Tests used:
Assay in all cases: log2 fold change, soluble protein after heating vs DMSO (PISA); higher = thermal stabilisation; K562 cells, 10 uM, 30 min; active = over 0.2 and 3.5 SD of the protein, either way, in both replicates (recomputed)
bafetinib = compound: Cc1ccc(NC(=O)c2ccc(CN3CC[C@H](N(C)C)C3)c(C(F)(F)F)c2)cc1Nc1nccc(-c2cncnc2)n1 [bafetinib]
Procedure, shortened: (§1)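 K562 cells (2×10^6 cells/mL) were treated with 10 μM compound for 30 min, and aliquots were heated for 3 min over 48°C-58°C. Pooled aliquots were extracted in PBS with 0.5% NP-40 at 4°C, and the supernatant after 21,000xg for 90 min was measured by TMTpro 16plex LC-MS/MS with channel sums equalised. Reported thermal stability, relative to control samples and from duplicates, is a log2 fold change.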

[1] = compound: Cc1cccc(CC(=O)N2CCc3c2ccc(-c2cn(C)c4ncnc(N)c24)c3F)n1
Procedure, shortened: as §1

nilotinib = compound: Cc1cn(-c2cc(NC(=O)c3ccc(C)c(Nc4nccc(-c5cccnc5)n4)c3)cc(C(F)(F)F)c2)cn1 [nilotinib]
Procedure, shortened: as §1

[2] = compound: Cc1nc(Nc2n[nH]c3c2CN(C(=O)N[C@H](CN(C)C)c2ccccc2)C3(C)C)c2sccc2n1
Procedure, shortened: as §1

dasatinib = compound: Cc1nc(Nc2ncc(C(=O)Nc3c(C)cccc3Cl)s2)cc(N2CCN(CCO)CC2)n1 [dasatinib]
Procedure, shortened: as §1

[3] = compound: Cc1ncc(-c2ccnc(Nc3ccc(S(C)(=O)=O)cc3)n2)n1C(C)C
Procedure, shortened: as §1

[4] = compound: Cn1cc(-c2ccc3c(c2)CCN3C(=O)Cc2cccc(C(F)(F)F)c2)c2c(N)ncnc21
Procedure, shortened: as §1

[5] = compound: Cn1cc(-c2ccc3nnc(C(F)(F)c4ccc5ncccc5c4)n3n2)cn1
Procedure, shortened: as §1

tipifarnib = compound: Cn1cncc1[C@@](N)(c1ccc(Cl)cc1)c1ccc2c(c1)c(-c1cccc(Cl)c1)cc(=O)n2C [tipifarnib]
Procedure, shortened: as §1

mubritinib = compound: FC(F)(F)c1ccc(/C=C/c2nc(COc3ccc(CCCCn4ccnn4)cc3)co2)cc1 [mubritinib]
Procedure, shortened: as §1

[6] = compound: NC(=O)Nc1cc(-c2cccc(F)c2)sc1C(=O)N[C@H]1CCCNC1
Procedure, shortened: as §1

[7] = compound: NC(=O)c1cnc(N[C@@H]2CCCC[C@@H]2N)nc1Nc1cccc(-n2nccn2)c1
Procedure, shortened: as §1

[8] = compound: NC1(c2ccc(-c3nc4ccn5c(=O)[nH]nc5c4cc3-c3ccccc3)cc2)CCC1
Procedure, shortened: as §1

[9] = compound: NCC(=O)Nc1ccc(-n2nc(C(F)(F)F)cc2-c2ccc3c(ccc4ccccc43)c2)cc1
Procedure, shortened: as §1

entinostat = compound: Nc1ccccc1NC(=O)c1ccc(CNC(=O)OCc2cccnc2)cc1 [entinostat]
Procedure, shortened: as §1

vorinostat = compound: O=C(CCCCCCC(=O)Nc1ccccc1)NO [vorinostat]
Procedure, shortened: as §1

citarinostat = compound: O=C(CCCCCCNC(=O)c1cnc(N(c2ccccc2)c2ccccc2Cl)nc1)NO [citarinostat]
Procedure, shortened: as §1

silmitasertib = compound: O=C(O)c1ccc2c(c1)nc(Nc1cccc(Cl)c1)c1ccncc12 [silmitasertib]
Procedure, shortened: as §1

[10] = compound: O=C1NC(=O)C(c2cnc3ccccn23)=C1c1cn2c3c(cc(F)cc13)CN(C(=O)N1CCCCC1)CC2
Procedure, shortened: as §1

[11] = compound: c1cc(OCCN2CCCCC2)cc(-c2n[nH]c3ccc(-c4nnc[nH]4)cc23)c1
Procedure, shortened: as §1

Sequence of UniProt Q9UJU6 (Q9UJU6 whole entry, looked up): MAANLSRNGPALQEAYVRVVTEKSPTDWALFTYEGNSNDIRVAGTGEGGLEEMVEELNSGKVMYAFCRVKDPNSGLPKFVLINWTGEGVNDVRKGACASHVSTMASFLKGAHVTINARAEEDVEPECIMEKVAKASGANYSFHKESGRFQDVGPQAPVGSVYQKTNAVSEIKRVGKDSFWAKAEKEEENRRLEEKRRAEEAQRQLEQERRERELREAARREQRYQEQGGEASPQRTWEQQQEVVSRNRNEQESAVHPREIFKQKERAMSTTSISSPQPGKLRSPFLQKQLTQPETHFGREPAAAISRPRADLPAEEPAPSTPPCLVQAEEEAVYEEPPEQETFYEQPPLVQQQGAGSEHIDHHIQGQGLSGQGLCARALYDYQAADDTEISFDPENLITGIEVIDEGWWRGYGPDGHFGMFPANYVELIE
Sequence of UniProt P26641 (P26641 whole entry, looked up): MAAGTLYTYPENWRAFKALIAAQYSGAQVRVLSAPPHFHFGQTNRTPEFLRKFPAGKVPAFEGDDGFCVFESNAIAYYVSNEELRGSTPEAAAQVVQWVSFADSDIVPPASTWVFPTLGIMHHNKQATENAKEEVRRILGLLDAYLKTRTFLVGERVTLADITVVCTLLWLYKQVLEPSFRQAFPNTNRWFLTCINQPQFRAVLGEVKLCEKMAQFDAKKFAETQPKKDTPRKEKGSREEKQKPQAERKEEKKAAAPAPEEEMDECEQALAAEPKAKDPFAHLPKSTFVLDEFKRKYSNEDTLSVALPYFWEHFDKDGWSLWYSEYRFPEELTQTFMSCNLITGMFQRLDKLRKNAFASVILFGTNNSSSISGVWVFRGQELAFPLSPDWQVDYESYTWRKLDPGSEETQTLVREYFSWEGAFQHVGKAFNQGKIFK
Sequence of UniProt P06730 (P06730 whole entry, looked up): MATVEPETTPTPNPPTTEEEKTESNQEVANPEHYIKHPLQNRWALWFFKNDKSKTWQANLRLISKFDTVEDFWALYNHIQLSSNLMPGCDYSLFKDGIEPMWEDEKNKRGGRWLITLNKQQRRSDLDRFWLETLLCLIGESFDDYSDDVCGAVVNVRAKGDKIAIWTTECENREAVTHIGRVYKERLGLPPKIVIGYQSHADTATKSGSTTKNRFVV
Sequence of UniProt O75477 (O75477 whole entry, looked up): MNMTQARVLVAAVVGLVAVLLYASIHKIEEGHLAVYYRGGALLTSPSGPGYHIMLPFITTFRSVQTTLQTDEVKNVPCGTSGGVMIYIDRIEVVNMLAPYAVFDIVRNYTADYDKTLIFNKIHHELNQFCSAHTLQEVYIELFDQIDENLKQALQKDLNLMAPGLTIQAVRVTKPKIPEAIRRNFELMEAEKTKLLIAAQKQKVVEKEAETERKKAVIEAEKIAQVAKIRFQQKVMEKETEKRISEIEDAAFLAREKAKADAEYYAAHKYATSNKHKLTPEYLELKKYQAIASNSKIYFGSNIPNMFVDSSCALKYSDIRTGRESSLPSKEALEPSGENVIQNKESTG
Sequence of UniProt Q9NZN4 (Q9NZN4 whole entry, looked up): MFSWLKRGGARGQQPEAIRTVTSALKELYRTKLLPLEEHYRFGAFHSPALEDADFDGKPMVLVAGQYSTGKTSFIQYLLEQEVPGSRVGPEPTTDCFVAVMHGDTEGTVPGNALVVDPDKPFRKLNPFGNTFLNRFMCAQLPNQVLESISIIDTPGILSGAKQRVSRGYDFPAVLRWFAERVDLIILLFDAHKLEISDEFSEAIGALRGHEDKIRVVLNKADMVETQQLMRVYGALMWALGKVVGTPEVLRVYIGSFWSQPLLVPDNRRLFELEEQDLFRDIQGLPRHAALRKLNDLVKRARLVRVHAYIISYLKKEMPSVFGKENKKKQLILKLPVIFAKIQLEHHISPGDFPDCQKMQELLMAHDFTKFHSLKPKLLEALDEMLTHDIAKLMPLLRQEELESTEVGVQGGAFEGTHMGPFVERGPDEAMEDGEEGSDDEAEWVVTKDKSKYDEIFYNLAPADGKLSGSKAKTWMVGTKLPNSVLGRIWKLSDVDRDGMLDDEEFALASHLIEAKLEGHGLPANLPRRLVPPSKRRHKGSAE
Sequence of UniProt Q9NV06 (Q9NV06 whole entry, looked up): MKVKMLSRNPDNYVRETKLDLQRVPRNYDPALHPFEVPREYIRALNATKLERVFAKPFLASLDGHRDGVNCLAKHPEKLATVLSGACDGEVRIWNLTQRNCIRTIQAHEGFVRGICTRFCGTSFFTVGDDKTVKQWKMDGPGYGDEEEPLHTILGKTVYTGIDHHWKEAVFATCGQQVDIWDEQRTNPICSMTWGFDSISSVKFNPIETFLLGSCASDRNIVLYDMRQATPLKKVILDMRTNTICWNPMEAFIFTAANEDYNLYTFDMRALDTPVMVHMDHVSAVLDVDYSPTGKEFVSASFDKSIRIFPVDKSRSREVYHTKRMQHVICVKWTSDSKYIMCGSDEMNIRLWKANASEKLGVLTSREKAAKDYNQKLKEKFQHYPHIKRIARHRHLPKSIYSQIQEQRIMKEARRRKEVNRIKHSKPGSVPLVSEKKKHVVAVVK
Sequence of UniProt Q5W0V3 (Q5W0V3 whole entry, looked up): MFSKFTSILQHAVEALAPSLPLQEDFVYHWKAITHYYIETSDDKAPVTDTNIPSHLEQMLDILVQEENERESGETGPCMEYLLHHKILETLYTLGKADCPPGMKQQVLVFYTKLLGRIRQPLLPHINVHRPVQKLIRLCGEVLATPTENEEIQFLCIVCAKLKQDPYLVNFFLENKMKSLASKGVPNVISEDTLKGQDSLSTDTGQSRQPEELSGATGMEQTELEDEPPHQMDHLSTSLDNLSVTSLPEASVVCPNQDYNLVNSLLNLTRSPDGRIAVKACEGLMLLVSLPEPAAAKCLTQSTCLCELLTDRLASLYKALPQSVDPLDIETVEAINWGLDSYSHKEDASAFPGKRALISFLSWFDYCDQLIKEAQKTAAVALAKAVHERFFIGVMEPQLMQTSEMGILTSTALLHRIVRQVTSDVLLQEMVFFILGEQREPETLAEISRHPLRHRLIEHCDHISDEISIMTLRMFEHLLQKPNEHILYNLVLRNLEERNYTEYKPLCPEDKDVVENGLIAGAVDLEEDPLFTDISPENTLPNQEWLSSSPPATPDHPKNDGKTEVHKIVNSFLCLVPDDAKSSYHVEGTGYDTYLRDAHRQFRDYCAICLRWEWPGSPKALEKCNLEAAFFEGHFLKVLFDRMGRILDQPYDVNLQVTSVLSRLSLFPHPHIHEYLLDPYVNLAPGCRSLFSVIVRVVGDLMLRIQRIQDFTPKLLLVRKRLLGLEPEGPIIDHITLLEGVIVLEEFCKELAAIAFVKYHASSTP
Sequence of UniProt Q99848 (Q99848 whole entry, looked up): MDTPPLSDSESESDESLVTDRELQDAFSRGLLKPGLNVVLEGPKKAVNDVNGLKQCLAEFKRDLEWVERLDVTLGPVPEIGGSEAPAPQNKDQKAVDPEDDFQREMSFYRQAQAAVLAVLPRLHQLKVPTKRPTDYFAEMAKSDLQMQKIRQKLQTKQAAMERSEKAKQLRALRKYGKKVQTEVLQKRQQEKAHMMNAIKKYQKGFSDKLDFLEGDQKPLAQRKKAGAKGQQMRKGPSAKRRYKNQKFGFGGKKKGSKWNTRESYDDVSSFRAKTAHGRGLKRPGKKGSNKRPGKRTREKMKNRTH
Sequence of UniProt Q6IAN0 (Q6IAN0 whole entry, looked up): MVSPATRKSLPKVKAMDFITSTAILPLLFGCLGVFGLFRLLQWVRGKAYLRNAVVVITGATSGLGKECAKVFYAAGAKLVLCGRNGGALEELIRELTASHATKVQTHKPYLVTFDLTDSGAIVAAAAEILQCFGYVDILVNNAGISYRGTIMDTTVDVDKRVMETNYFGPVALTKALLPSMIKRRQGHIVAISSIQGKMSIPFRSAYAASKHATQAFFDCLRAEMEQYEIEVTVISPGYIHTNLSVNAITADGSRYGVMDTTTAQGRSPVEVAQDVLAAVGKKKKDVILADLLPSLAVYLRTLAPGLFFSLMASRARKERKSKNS
Sequence of UniProt Q9NYP7 (Q9NYP7 whole entry, looked up): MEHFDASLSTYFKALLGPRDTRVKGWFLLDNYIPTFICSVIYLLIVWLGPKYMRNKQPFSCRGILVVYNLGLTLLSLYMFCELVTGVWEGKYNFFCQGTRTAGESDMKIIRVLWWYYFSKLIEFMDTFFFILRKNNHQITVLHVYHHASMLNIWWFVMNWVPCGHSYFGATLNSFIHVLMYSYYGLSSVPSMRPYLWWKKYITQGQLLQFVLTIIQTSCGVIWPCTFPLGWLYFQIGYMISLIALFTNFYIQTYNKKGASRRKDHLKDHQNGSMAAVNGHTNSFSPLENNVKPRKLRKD
Sequence of UniProt Q96GG9 (Q96GG9 whole entry, looked up): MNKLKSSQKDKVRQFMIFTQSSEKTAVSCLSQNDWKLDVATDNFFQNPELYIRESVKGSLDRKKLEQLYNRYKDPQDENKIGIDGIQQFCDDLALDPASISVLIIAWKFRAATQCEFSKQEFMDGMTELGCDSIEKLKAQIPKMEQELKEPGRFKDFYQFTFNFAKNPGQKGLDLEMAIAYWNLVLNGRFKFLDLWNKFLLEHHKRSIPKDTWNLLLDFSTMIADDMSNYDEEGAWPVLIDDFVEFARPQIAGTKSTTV
Sequence of UniProt Q9Y5Q0 (Q9Y5Q0 whole entry, looked up): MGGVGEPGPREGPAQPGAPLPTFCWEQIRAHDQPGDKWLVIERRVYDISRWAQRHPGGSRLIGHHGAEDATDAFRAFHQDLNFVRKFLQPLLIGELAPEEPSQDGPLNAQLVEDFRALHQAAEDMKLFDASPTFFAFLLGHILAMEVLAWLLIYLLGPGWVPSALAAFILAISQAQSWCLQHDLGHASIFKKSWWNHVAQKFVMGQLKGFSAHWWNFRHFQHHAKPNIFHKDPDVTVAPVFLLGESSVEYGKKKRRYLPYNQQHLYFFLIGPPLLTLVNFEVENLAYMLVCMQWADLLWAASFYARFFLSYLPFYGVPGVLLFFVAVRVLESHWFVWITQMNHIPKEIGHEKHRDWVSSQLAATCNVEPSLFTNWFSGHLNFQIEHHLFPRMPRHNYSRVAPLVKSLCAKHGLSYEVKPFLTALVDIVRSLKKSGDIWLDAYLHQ

Target	log2 fold change (bafetinib)	log2 fold change [1]	log2 fold change (nilotinib)	log2 fold change [2]	log2 fold change (dasatinib)	log2 fold change [3]	log2 fold change [4]	log2 fold change [5]	log2 fold change (tipifarnib)	log2 fold change (mubritinib)	log2 fold change [6]	log2 fold change [7]	log2 fold change [8]	log2 fold change [9]	log2 fold change (entinostat)	log2 fold change (vorinostat)	log2 fold change (citarinostat)	log2 fold change (silmitasertib)	log2 fold change [10]	log2 fold change [11]
EIF4E isoform 2 (UniProt P06730)	0.012	0.05	0.199	-0.072	0.013	0.272	0.125	0.082	-0.029	0.045	0.005	0.226	0.059	0.126	-0.073	-0.01	-0.026	0.102	-0.044	0.141
EIF3J (UniProt O75822)	-0.067	0.266 (active)	0.001	-0.019	-0.018	0.008	0.022	-0.014	-0.013	0.033	0.035	-0.033	-0.072	0.007	0.012	0.143	0.001	0.042	-0.017	0.022
EIF2S3 (UniProt P41091)	0.133	-0.023	-0.04	0.072	0.043	0.014	-0.081	-0.052	0.019	-0.017	0.034	0.006	0.163	0.025	-0.001	0	-0.044	-0.001	0.066	-0.154
DCUN1D1 (UniProt Q96GG9)	-0.083	0.026	-0.025	-0.018	-0.047	0	0.008	0.03	-0.059	0.015	-0.024	-0.048	-0.102	-0.01	0.016	0.002	0.054	0.002	-0.098	-0.02
EDC4 (UniProt Q6P2E9)	0.006	0	0.013	-0.077	-0.018	-0.119	-0.046	-0.031	-0.038	-0.019	-0.06	-0.024	-0.026	-0.082	0.026	-0.023	0.035	-0.05	-0.066	-0.253 (active)
EEF1G isoform 2 (UniProt P26641)	0.033	0.083	-0.034	-0.03	-0.032	0.045	-0.03	-0.05	-0.124	0.028	-0.005	-0.039	-0.1	0.011	0.036	0.059	0.035	0.014	0.003	-0.046
FADS3 (UniProt Q9Y5Q0)	-0.11	0.044	0.108	-0.012	-0.109	-0.013	0.034	-0.037	-0.033	0.059	-0.086	-0.096	-0.074	0.079	-0.06	0.024	0.022	-0.008	0.259	-0.034
EXTL2 (UniProt Q9UBQ6)	-0.041	0.021	-0.02	0.006	-0.008	-0.059	-0.039	-0.064	0.014	0.029	-0.051	-0.033	-0.018	0.039	-0.01	0.019	-0.044	-0.011	0.003	-0.223
DUS2 (UniProt Q9NX74)	-0.017	-0.025	-0.243	-0.032	-0.07	0.014	-0.072	0.01	0.094	0.045	0.051	-0.066	-0.091	-0.004	0.008	0.041	0.124	0.092	-0.424 (active)	0.038
DCAF13 (UniProt Q9NV06)	0.178	0	0.006	0.102	0.077	-0.05	-0.249	-0.173	0.193	-0.106	-0.004	0.049	0.196	0.077	-0.058	0.004	-0.044	0.108	0.054	-0.077
FAM50A (UniProt Q14320)	-0.035	-0.045	-0.016	-0.096	-0.134	0.029	-0.021	0.044	-0.031	0.083	0.003	-0.008	-0.087	-0.082	0.045	0.011	0.095	0.071	-0.001	-0.019
ECH1 (UniProt Q13011)	0.318	-0.003	-0.024	0.013	0.249	-0.033	0.134	0.039	-0.056	-0.011	0	-0.101	0.295	-0.078	-0.025	-0.015	0.002	-0.072	-0.076	0.038
EEF1D isoform 2 (UniProt P29692)	0.025	-0.011	-0.066	-0.01	-0.051	0	-0.007	-0.044	-0.103	0.081	-0.02	-0.06	-0.034	-0.105	0.018	-0.02	0.017	0.108	-0.001	-0.067
EIF4A1 (UniProt P60842)	0.032	0.014	-0.135	-0.063	-0.114	-0.047	0.036	-0.022	-0.058	-0.08	0.148	-0.08	-0.029	-0.044	0.079	0.068	0.088	-0.01	-0.01	-0.05
EEF1AKNMT (UniProt Q8N6R0)	0.067	-0.008	-0.02	-0.062	-0.118	0.084	-0.031	0.003	-0.154	0.089	-0.025	-0.061	-0.109	-0.017	0.038	0.161	-0.002	0.059	0.055	0.031
DTWD1 (UniProt Q8N5C7)	0.006	-0.014	0.057	0	0.001	0.082	0.051	-0.027	-0.02	0.02	-0.001	0.014	-0.147	-0.04	0.063	0.246 (active)	-0.001	-0.004	0.014	-0.064
EBNA1BP2 (UniProt Q99848)	0.312	-0.114	0.114	-0.089	0.226	-0.004	-0.499	-0.176	0.134	-0.124	0.05	0.006	0.195	0.158	-0.029	0.133	0.041	0.151	0.352	-0.292
FAM160B1 (UniProt Q5W0V3)	-0.018	0.023	-0.032	-0.049	-0.082	-0.014	-0.053	-0.039	0.115	0.023	0.04	-0.038	-0.211 (active)	-0.043	0.026	0.139	0.069	-0.026	-0.064	0
ERLIN1 (UniProt O75477)	0.041	0.094	-0.153	0.032	-0.031	0.004	-0.11	0.002	0.026	-0.053	0.083	-0.068	-0.066	-0.043	0.111	0.074	-0.01	-0.009	0.084	-0.045
EEF1B2 (UniProt P24534)	0.006	0.025	-0.042	-0.03	0.026	0.043	-0.057	-0.054	-0.109	0.058	0.012	-0.112	-0.035	-0.09	0.04	0.02	0.004	0.027	-0.007	-0.035
DBNL isoform 3 (UniProt Q9UJU6)	0.048	-0.007	-0.05	-0.071	-0.098	-0.013	-0.003	0.057	-0.096	0.032	0.021	-0.022	-0.109	-0.061	-0.003	-0.01	0.063	0.058	0.012	0.007
ELOVL5 isoform 2 (UniProt Q9NYP7)	-0.166	0.124	-0.182	0.021	-0.147	-0.054	0.063	0.011	-0.204	0.068	-0.07	0.001	-0.194	-0.065	0.056	0.062	0	0.098	0.035	-0.158
DHRS7B (UniProt Q6IAN0)	0.001	0.213	0.114	0.01	-0.066	0.056	0.047	-0.113	0.008	-0.023	-0.099	0.083	-0.012	0.117	-0.014	0.16	0.01	-0.05	-0.113	0.077
FADS1, A0A0A0MR51	-0.03	0.062	0.004	-0.005	0.011	-0.019	0.253 (active)	-0.045	-0.021	0.028	-0.041	-0.036	-0.074	0.036	-0.002	-0.105	-0.029	0.014	-0.15	-0.029
EDRF1 (UniProt Q3B7T1)	-0.04	-0.209	–	–	-0.157	–	-0.275	-0.114	–	0.045	-0.062	–	-0.044	–	-0.055	0.083	-0.044	-0.031	-0.057	-0.103
EHD2 (UniProt Q9NZN4)	-0.051	0.008	-0.062	0.01	-0.112	0.003	0.012	-0.031	-0.028	-0.061	-0.034	-0.048	-0.072	-0.096	0.033	0.055	0.048	0.012	-0.04	-0.015
